From PubChem BioAssay AID1721 (National Center for Advancing Translational Sciences (NCATS), 2009)
Among all 290,000 compounds or so, about 1,100 (0.38%) were called active. Entries that show only a call come without a potency. This is one part of a sample in which actives are shown more often than they occur. Calls follow the shape of the dose curve; as a rule, active = well fitted inhibition curve with a large enough effect; inconclusive = small, poorly fitted or top-dose-only effect, or another doubt; inactive = no such curve, though single readings can be large or run the other way.

What follows are compounds tested against Pyruvate kinase (Leishmania mexicana) (UniProt Q27686) (assay: qHTS Assay for Inhibitors of Leishmania Mexicana Pyruvate Kinase (LmPK)). Details: purified LmPK, Kinase-Glo ATP luminescence, 1 h; series mostly up to 57.5 µM.
Chain of Pyruvate kinase (Leishmania mexicana) (Q27686 whole entry, looked up): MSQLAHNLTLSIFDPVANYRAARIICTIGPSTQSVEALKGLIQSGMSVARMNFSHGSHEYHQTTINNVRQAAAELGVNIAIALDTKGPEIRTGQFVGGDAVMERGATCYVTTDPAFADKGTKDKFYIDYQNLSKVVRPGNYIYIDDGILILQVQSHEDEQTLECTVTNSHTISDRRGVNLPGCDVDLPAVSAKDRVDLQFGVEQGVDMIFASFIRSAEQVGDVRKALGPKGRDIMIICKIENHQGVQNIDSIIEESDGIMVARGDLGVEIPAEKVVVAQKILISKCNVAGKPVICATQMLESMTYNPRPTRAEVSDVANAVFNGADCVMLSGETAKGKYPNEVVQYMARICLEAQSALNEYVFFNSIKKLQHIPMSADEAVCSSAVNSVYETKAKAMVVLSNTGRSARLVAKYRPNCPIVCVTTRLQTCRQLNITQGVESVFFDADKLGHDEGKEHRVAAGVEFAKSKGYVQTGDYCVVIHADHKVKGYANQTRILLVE
From the text: NIH Chemical Genomics Center [NCGC] Malcolm Walkinshaw, Hugh Morgan, Linda Gilmore University of Edinburgh, UK MLPCN Grant: 1 R03 MH085697-01 NCGC Assay Overview: Pyruvate kinase (L. Mexicana) (LmPK) enzyme was supplied as a highly purified (>95% pure) sulphate-free preparation from University of Edinburgh, UK and assayed for its ability to generate ATP from ADP using phosphoenolpyruvate (PEP) as a substrate. ATP generation was detected in a coupled reaction by luciferase-mediated luminescence, an ATP-dependent process. […] The enzyme was assayed at an intermediate level of activity to screen for both inhibitors and activators.
NCGC Assay Protocol Summary: Three uL of enzyme mix (kept on ice) in assay buffer (50 mM Imidazole pH7.2, 50 mM KCl, 7 mM MgCl2, 0.01% Tween 20, 0.05% BSA) containing PEP (0.5 mM final concentration) and LmPK (0.1 nM final concentration) was dispensed into white solid bottom 1,536 well microtiter plates. 23 nL of compound were delivered by a pin tool and 1 uL of ADP mix in assay buffer (r.t; 0.1 mM final ADP concentration) was added. Plates were incubated at room temperature for 1 hour. Two uL of detection mix (Kinase-Glo, Promega; at 4 degree Celsius protected from light) was added and luminescence read by a ViewLux (Perkin Elmer) at 1 second exposure/plate. Data were normalized to the uninhibited and AC100 inhibition (no enzyme). To monitor activation, the first column contained a five-fold concentration of LmPK (0.5 nM).
Potency is read from the fitted curve at half-maximal effect.

Row | Structure (SMILES) | Potency | activity change, negative = inhibition
1 | CSc1cccc(NC(=S)N(C(C)C)C(C)c2ccccn2)c1 (stereo not drawn) | inactive | 
2 | S=c1[nH]ccn1-c1ccc(Cl)cc1 | 25.1 µM (active) | 
3 | COc1ccc(C2=NOC3(CC(=O)N(c4ccc(C)cc4)C3=O)C2)cc1 (stereo not drawn) | inactive | 
4 | O=C1CSC(c2ccccc2)N1c1nc(-c2ccc(Cl)cc2Cl)cs1 (stereo not drawn) | inactive | 
5 | Cc1cc2c(c(=O)n1Cc1ccccc1)C1O[C@](CCCCN3C(=O)c4ccccc4C3=O)(Cc3ccccc31)O2 |  | -8.6% [at 11.5 µM] (inactive)
6 | CCn1c(CNS(=O)(=O)c2ccc(Cl)cc2)n[nH]c1=S | inactive | 
7 | O=S(=O)(c1ccc(F)cc1)N1CCN=C1SCc1cccc(F)c1 | inactive | 
8 | Clc1ccc(-c2ncc3ccccn23)c(Cl)c1 | inactive | 
9 | Cn1c(-c2ccco2)nc2cc3ccccc3cc21 | 12.6 µM (active) | 
10 | COCCc1nn2c(=O)cc(COC(=O)c3cc(OC)c(OC)c(OC)c3)nc2s1 | inactive | 
11 | Cc1ccc(-c2nc3ccccc3[nH]2)cc1N | 15.8 µM (active) | 
12 | COc1ccc(CCNCc2c(-c3ccccc3)n(C)c3ccccc23)cc1 | inactive | 
13 | CCC1CCCCN1CCCNC(=O)c1cc2c(Cl)nc3ccccc3c2s1 (stereo not drawn) | inactive | 
14 | COC(=O)c1ccc(C23CC4(C2)[C@H](CN(Cc2cccnc2)[C@@H]4c2ccccc2)C3c2ccc(Cl)nc2)cc1 (stereo partly drawn) | inactive | 
15 | CC1CC(C)CN(c2ccc(S(=O)(=O)N3CCOCC3)cc2)C1 (stereo not drawn) | inactive | 
16 | CC(C)[C@H](NC(=O)N1CCn2c1nc1ccccc12)C(=O)NCc1ccc2c(c1)OCO2 | inactive | 
17 | O=C(CN(CC1CCCO1)C(=O)CNS(=O)(=O)c1ccc(Cl)cc1)NCc1ccccc1 (stereo not drawn) | inactive | 
18 | O=c1[nH]c2ccccc2n2c(-c3ccccc3)nnc12 | 3.16 µM (active) | 
19 | COc1cccc(CNC(=O)C2CCCN(S(=O)(=O)N3CC(C)CC(C)C3)C2)c1 (stereo not drawn) | inactive | 
20 | Cc1ccc(N(C(=O)C(F)(F)F)C(C(=O)NC2CCCCC2)c2ccncc2)cc1C (stereo not drawn) | inactive | 
21 | COc1ccc(Cc2nc(-c3ccccn3)no2)cc1OC | inactive | 
22 | CCOc1ccc(C2NC(=S)NC3=C2CCc2ccccc23)cc1 (stereo not drawn) | inactive | 
23 | C[C@H](NC(=O)C1CCN(S(=O)(=O)c2ccccc2)CC1)C(=O)NCc1ccccc1 | inactive | 

Row | Structure (SMILES) | Potency | activity change, negative = inhibition
24 | CCN(CC)S(=O)(=O)c1ccc(-c2cn3ccc(C)cc3n2)cc1 | inactive | 
25 | COc1cc(SC)ccc1C(=O)NCCOc1ccccc1Cl | inactive | 
26 | CCCCCCCC1=Cc2ccc(F)cc2C(C(C(=O)OC)C(=O)OC)N1C(=O)OC (stereo not drawn) |  | -1.7% [at 11.5 µM] (inactive)
27 | Cc1ccc(OCc2n[nH]c(=S)n2-c2ccc(C)cc2)cc1 | inactive | 
28 | COc1cc(C(C)=O)ccc1OC(=O)CN1C(=O)c2ccccc2C1=O | inactive | 
29 | CCOC(=O)c1cc(S(=O)(=O)NCCc2ccc(OC)c(OC)c2)cn1C | inactive | 
30 | N#C/C(=C\C1=C(N2CCOCC2)C(=C\c2ccccc2)/CC1)C(=O)Nc1ccccc1F | inactive | 
31 | Cc1ccc(/C=N/NC(=O)c2cc3ccccc3cc2O)o1 | inactive | 
32 | COc1ccccc1OCc1nc2ccccc2s1 | 15.8 µM (active) | 
33 | Cc1ccccc1Cn1c(=O)[nH]c2ccccc21 | inactive | 
34 | CCn1cc(C(=O)N[C@@H](C)C(=O)NCCO)c(=O)c2cc3c(cc21)OCO3 | inactive | 
35 | COc1ccc(-c2nc3cc([N+](=O)[O-])ccc3o2)cc1OC | inactive | 
36 | CC1CC(C)CN(CCOc2cccc3ccccc23)C1 (stereo not drawn) | inactive | 
37 | Cc1cc(NC(=O)c2ccc(F)cc2)ccc1NC(=O)c1ccco1 | inactive | 
38 | COc1cc(SC)ccc1C(=O)Nc1nc(C)cs1 | 10 µM (active) | 
39 | CC(=O)C1=C(O)C(=O)N(c2ccc(Br)cc2)C1c1ccc([N+](=O)[O-])cc1 (stereo not drawn) | inactive | 
40 | CC(C)(C)c1ccc(Cn2nnc3c(=O)[nH]c(C4CCCN(C(=O)c5ccco5)C4)nc32)cc1 (stereo not drawn) | inactive | 
41 | CCn1c(SCC(=O)NC2CCCC2)nnc1-c1ccoc1C | inactive | 
42 | Cc1ccc(CN2CCN(c3ncccn3)CC2)c(C)c1 | inactive | 
43 | CC(=O)c1c(-c2ccccc2)c2ccccc2[nH]c1=O | inactive | 
44 | Cc1cc(C)c(OCC(=O)N(Cc2cccs2)C2CCS(=O)(=O)C2)c(C)c1 (stereo not drawn) | inactive | 
45 | COc1ccc(OCCC(=O)c2ccc(OC)cc2)cc1 | inactive | 
46 | COc1ccc(OCc2n[nH]c(=S)n2N)cc1 | inactive | 

Row | Structure (SMILES) | Potency | activity change, negative = inhibition
47 | C(=N\N1CCN(c2ccccn2)CC1)/C1=C(N2CCOCC2)C(=C/c2ccccc2)/CC1 | inactive | 
48 | Cn1cc([N+](=O)[O-])c(C(=O)Nc2ccc3c(c2)OCCO3)n1 | 14.1 µM (active) | 
49 | COC(=O)C1=C(C(=O)OC)[C@@H]2N(C)c3ccccc3[C@@]23C[C@@H](C(=O)OC)N(S(=O)(=O)c2ccc(Br)cc2)C3=N1 |  | -0.27% [at 11.5 µM] (inactive)
50 | O=c1c2ccccc2nc(-c2ccco2)n1-c1ccc(Br)cn1 | inactive | 
51 | O=C(O)c1ccc(-n2nc(-c3ccccc3)c3ccccc3c2=O)cc1 | inactive | 
52 | CCn1c(CSCc2c(Cl)cccc2Cl)n[nH]c1=S | 15.8 µM (active) | 
53 | CN(C)N1C(N)=C(C#N)C(c2ccc(Br)cc2)C2=C1CCCC2=O (stereo not drawn) | inactive | 
54 | O=C(Nc1ccccc1)c1ccc2c(c1)OCO2 | 15.8 µM (active) | 
55 | C[C@H]1Cc2c(COc3ccccc3)nc3c(c2CO1)CN(C(=O)NCc1ccco1)CC3 |  | 4.14% [at 11.5 µM] (inactive)
56 | CC(C)OC(=O)c1ccc(COc2ccc3ccc(=O)oc3c2)o1 | inactive | 
57 | O=C(CCc1ccccc1)Nc1ncc([N+](=O)[O-])s1 | inactive | 
58 | O=C(CN1CCCCCC1)Nc1c(Cl)cc(Cl)cc1Cl | inactive | 
59 | Nc1ncc(-c2cc3ccccc3oc2=O)s1 | 11.2 µM (active) | 
60 | O=C(Cc1cccs1)Nc1nnc(C2CC2)s1 | inactive | 
61 | S=c1[nH]nc(-c2cc(-c3ccccc3)n[nH]2)n1/N=C/c1c2ccccc2cc2ccccc12 | inactive | 
62 | CCCn1c(C2CCCN2c2nc(-c3ccc(OC)cc3)cs2)nc2ccccc21 (stereo not drawn) | inactive | 
63 | CC(=O)NC1=NN(C(C)=O)C(C)(c2ccc(Cl)s2)S1 (stereo not drawn) | inactive | 
64 | COc1ccccc1-n1cn[nH]c1=S | inactive | 
65 | CC(=O)N(C1=C(Cl)C(=O)c2ccccc2C1=O)c1ccc(C(=O)O)cc1 | 4.47 µM (active) | 
66 | Cc1cccc(/C(N)=N/OC(=O)c2ccccc2Cl)c1 | 11.2 µM (active) | 
67 | Cc1ccc(S(=O)(=O)N/N=C(\c2ccccc2)C2CC2)cc1 | inactive | 
68 | c1c2c(cc3sc(N4CCCCC4)nc13)OCCO2 | 6.31 µM (active) | 
